Key:
Settings in all cases: concentration: 1 μM, replicates: in singlicate; n = 1
[1] = tested on: AKT3
[2] = tested on: ALK
[3] = tested on: T1, AMPK-alpha1
T1 construct: gene PRKAA1

[4] = tested on: T2, AMPK-alpha2
T2 construct: gene PRKAA2

[5] = tested on: ANKK1
[6] = tested on: T3, ARK5
T3 construct: gene NUAK1

[7] = tested on: T4, ASK1
T4 construct: gene MAP3K5

[8] = tested on: T5, ASK2
T5 construct: gene MAP3K6

[9] = tested on: AURKA
[10] = tested on: AURKB
[11] = tested on: AURKC
[12] = tested on: AXL
[13] = tested on: T6, BIKE
T6 construct: gene BMP2K

[14] = tested on: BLK
[15] = tested on: BMPR1A
[16] = tested on: BMPR1B
[17] = tested on: BMPR2
[18] = tested on: BMX
[19] = tested on: BRAF
[20] = tested on: T7, BRK
T7 construct: gene PTK6
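Further: KINOMEscan kinase panel screen.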

Structure (SMILES) | %Inh [1] | %Inh [2] | %Inh [3] | %Inh [4] | %Inh [5] | %Inh [6] | %Inh [7] | %Inh [8] | %Inh [9] | %Inh [10] | %Inh [11] | %Inh [12] | %Inh [13] | %Inh [14] | %Inh [15] | %Inh [16] | %Inh [17] | %Inh [18] | %Inh [19] | %Inh [20]
COC(=O)c1c(-c2ccccc2)c2cc(Cl)ccc2c(=O)n1Cc1ccc(S(C)(=O)=O)cc1 | 0% | 8% | 7% | 0% | 0% | 19% | 6% | 6% | 4% | 12% | 0% | 0% | 0% | 0% | 0% | 5% | 0% | 17% | 65% | 7%
Cl.c1ccc(Cn2ccc3cc(Nc4ncnc5ccccc45)ccc32)cc1 [GW275568] | 0% | 0% | 11% | 0% | 43% | 29% | 1% | 0% | 17% | 30% | 0% | 0% | 13% | 0% | 0% | 0% | 13% | 18% | 0% | 0%
CNc1nccc(-c2c(-c3ccc(F)cc3)ncn2C2CCN(C)CC2)n1 [SB-222903] | 0% | 0% | 0% | 16% | 0% | 4% | 0% | 0% | 6% | 0% | 0% | 0% | 0% | 36% | 0% | 0% | 11% | 0% | 0% | 0%
Fc1cccc(COc2ccc(Nc3ncnc4cc[nH]c34)cc2Cl)c1 | 0% | 0% | 4% | 0% | 40% | 11% | 11% | 0% | 16% | 24% | 8% | 16% | 9% | 1% | 21% | 16% | 15% | 6% | 0% | 11%
NC(=O)c1sc(-n2cnc3ccccc32)cc1OCc1ccccc1F [GSK1024306] | 0% | 5% | 6% | 0% | 0% | 31% | 0% | 0% | 0% | 0% | 38% | 0% | 60% | 0% | 0% | 0% | 27% | 6% | 0% | 14%
Clc1ccc(-c2cc(-c3c[nH]nc3-c3ccccn3)ccn2)cc1 [GW681251] | 0% | 19% | 2% | 0% | 0% | 4% | 0% | 0% | 4% | 8% | 17% | 0% | 23% | 35% | 0% | 0% | 0% | 10% | 0% | 0%
Cn1ccc2ncnc(Nc3ccc(Oc4cccc(Cl)c4)c(Cl)c3)c21 | 0% | 0% | 18% | 20% | 0% | 22% | 0% | 11% | 0% | 33% | 0% | 0% | 0% | 14% | 22% | 0% | 29% | 13% | 0% | 17%
C[C@H]1CC[C@@H](C(=O)Nc2ccccc2)CN1c1cc(-c2ccc3c(N)n[nH]c3c2)nc(N)n1 [GSK2283293] | 0% | 30% | 0% | 13% | 11% | 1% | 0% | 5% | 0% | 6% | 25% | 0% | 23% | 50% | 0% | 0% | 0% | 7% | 0% | 19%
Cc1ccc(O)cc1Nc1cc(C(F)(F)F)nc2ccc(-c3ccncc3)cc12 [GW630823] | 0% | 0% | 0% | 0% | 0% | 0% | 30% | 0% | 0% | 0% | 5% | 0% | 7% | 12% | 0% | 0% | 0% | 17% | 0% | 11%
Nc1nc(-c2ccccn2)c(-c2ccnc3ccccc23)s1 [GW548057] | 0% | 17% | 14% | 1% | 20% | 24% | 2% | 0% | 17% | 0% | 25% | 8% | 33% | 9% | 0% | 35% | 32% | 9% | 0% | 1%
CSc1nn2c(=O)cc(N3CCOCC3)nc2n1Cc1cccc(Cl)c1Cl [GSK2347225] | 1% | 30% | 11% | 20% | 19% | 7% | 14% | 0% | 21% | 0% | 11% | 45% | 29% | 52% | 19% | 1% | 0% | 6% | 0% | 17%
Cc1cccc(-c2nc(Nc3ccc4[nH]nnc4c3)c3ccccc3n2)n1 [GW867587] | 0% | 2% | 0% | 0% | 0% | 0% | 0% | 0% | 0% | 0% | 0% | 0% | 0% | 3% | 0% | 0% | 8% | 0% | 0% | 0%
COc1ccc(NC(=O)c2ccc(-c3cc(-c4nnc(C)o4)ccc3C)cc2)cc1 [GW595885] | 0% | 36% | 0% | 14% | 0% | 0% | 10% | 15% | 0% | 26% | 5% | 0% | 14% | 34% | 0% | 0% | 0% | 10% | 1% | 11%
Fc1cccc(COc2ccc(Nc3ncnc4sc(-c5ccc[nH]5)cc34)cc2Cl)c1 [GW707818] | 0% | 0% | 10% | 36% | 12% | 6% | 21% | 0% | 6% | 0% | 9% | 0% | 24% | 0% | 25% | 0% | 1% | 6% | 0% | 0%
Cn1cc(-c2ccc3c(c2)CCN3C(=O)Cc2cccc(C(F)(F)F)c2)c2c(N)ncnc21 [GSK2606414] | 53% | 1% | 0% | 13% | 16% | 13% | 0% | 10% | 30% | 32% | 29% | 41% | 26% | 36% | 0% | 0% | 0% | 2% | 12% | 3%
Cl.c1ccc(Cn2ncc3cc(Nc4ncnc5ccccc45)ccc32)cc1 [GW273749] | 0% | 16% | 0% | 0% | 0% | 0% | 0% | 1% | 10% | 8% | 0% | 0% | 0% | 17% | 0% | 0% | 0% | 0% | 0% | 0%
CCn1c(-c2ccncc2)nc2cnccc21 [SB-735216] | 0% | 6% | 0% | 5% | 21% | 8% | 0% | 20% | 7% | 29% | 0% | 24% | 8% | 0% | 4% | 0% | 24% | 17% | 19% | 3%
FC(F)(F)c1ccc(-c2cc(-c3c[nH]nc3-c3ccccn3)ccn2)cc1 [GW599550] | 0% | 24% | 4% | 16% | 20% | 0% | 5% | 0% | 18% | 17% | 14% | 20% | 13% | 39% | 0% | 0% | 25% | 19% | 0% | 8%

Reference: paper PMC5540273 (PLoS ONE, 2017)
